Laboratory results: paper PMC9911399, “Two distinct binding modes provide the RNA-binding protein RbFox with extraordinary sequence specificity”
Positions count from the first letter of the chain named. Over roughly 16,000 sequences, “ka relative to ugcaugu” has its median near 0.0091; the highest 2% begin near 0.032. The sample holds the highest values, similar sequences and a random draw of the others, so the mix is not that of the screen.

T1: RBFOX1 RRM (Homo sapiens, UniProt Q9NWB1 109-208)
T1 sequence: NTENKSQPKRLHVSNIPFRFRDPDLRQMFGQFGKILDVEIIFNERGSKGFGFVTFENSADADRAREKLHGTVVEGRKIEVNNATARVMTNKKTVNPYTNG

B1: UACAUAC (DNA:RNA)
RNA: GGGAGACCGGAAUUCAGAUUGUCCUACAUACUUAAAUCCCGUCGUAGCCACCA
DNA 1: CAATCTGAATTCCGGTCTCCC
DNA 2: TGGTGGCTACGACGGGATT
B2: GGUAUUA (DNA:RNA)
RNA: B1 RNA with U25G, A26G, C27U, A30U, C31A
DNA 1: CAATCTGAATTCCGGTCTCCC
DNA 2: TGGTGGCTACGACGGGATT
B3: GGUAAUG (DNA:RNA)
RNA: B1 RNA with U25G, A26G, C27U, U29A, A30U, C31G
DNA 1: CAATCTGAATTCCGGTCTCCC
DNA 2: TGGTGGCTACGACGGGATT
B4: UUAGUUG (DNA:RNA)
RNA: B1 RNA with A26U, C27A, A28G, A30U, C31G
DNA 1: CAATCTGAATTCCGGTCTCCC
DNA 2: TGGTGGCTACGACGGGATT
B5: AUGCCAC (DNA:RNA)
RNA: B1 RNA with U25A, A26U, C27G, A28C, U29C
DNA 1: CAATCTGAATTCCGGTCTCCC
DNA 2: TGGTGGCTACGACGGGATT
B6: GUUACCC (DNA:RNA)
RNA: B1 RNA with U25G, A26U, C27U, U29C, A30C
DNA 1: CAATCTGAATTCCGGTCTCCC
DNA 2: TGGTGGCTACGACGGGATT
B7: CCUGGUG (DNA:RNA)
RNA: GGGAGACCGGAAUUCAGAUUGUCCCCUGGUGUUAAAUCCCGUCGUAGCCACCA
DNA 1: CAATCTGAATTCCGGTCTCCC
DNA 2: TGGTGGCTACGACGGGATT
B8: UGGGUGC (DNA:RNA)
RNA: B1 RNA with A26G, C27G, A28G, A30G
DNA 1: CAATCTGAATTCCGGTCTCCC
DNA 2: TGGTGGCTACGACGGGATT
B9: UGGGCGU (DNA:RNA)
RNA: B7 RNA with C25U, C26G, U27G, G29C, U30G, G31U
DNA 1: CAATCTGAATTCCGGTCTCCC
DNA 2: TGGTGGCTACGACGGGATT
B10: UGGUGCU (DNA:RNA)
RNA: B7 RNA with C25U, C26G, U27G, G28U, U30C, G31U
DNA 1: CAATCTGAATTCCGGTCTCCC
DNA 2: TGGTGGCTACGACGGGATT
B11: CCCUGGG (DNA:RNA)
RNA: B7 RNA with U27C, G28U, U30G
DNA 1: CAATCTGAATTCCGGTCTCCC
DNA 2: TGGTGGCTACGACGGGATT
B12: UGGCGUU (DNA:RNA)
RNA: B7 RNA with C25U, C26G, U27G, G28C, G31U
DNA 1: CAATCTGAATTCCGGTCTCCC
DNA 2: TGGTGGCTACGACGGGATT
B13: UGGGGCG (DNA:RNA)
RNA: B7 RNA with C25U, C26G, U27G, U30C
DNA 1: CAATCTGAATTCCGGTCTCCC
DNA 2: TGGTGGCTACGACGGGATT
B14: UGGGUGA (DNA:RNA)
RNA: B1 RNA with A26G, C27G, A28G, A30G, C31A
DNA 1: CAATCTGAATTCCGGTCTCCC
DNA 2: TGGTGGCTACGACGGGATT
B15: CUGGGUG (DNA:RNA)
RNA: B7 RNA with C26U, U27G
DNA 1: CAATCTGAATTCCGGTCTCCC
DNA 2: TGGTGGCTACGACGGGATT
B16: CUAAUAC (DNA:RNA)
RNA: B1 RNA with U25C, A26U, C27A
DNA 1: CAATCTGAATTCCGGTCTCCC
DNA 2: TGGTGGCTACGACGGGATT
B17: UUAAUCA (DNA:RNA)
RNA: B1 RNA with A26U, C27A, A30C, C31A
DNA 1: CAATCTGAATTCCGGTCTCCC
DNA 2: TGGTGGCTACGACGGGATT
B18: UUUGCUU (DNA:RNA)
RNA: B7 RNA with C25U, C26U, G29C, G31U
DNA 1: CAATCTGAATTCCGGTCTCCC
DNA 2: TGGTGGCTACGACGGGATT
B19: CCAAUGG (DNA:RNA)
RNA: B7 RNA with U27A, G28A, G29U, U30G
DNA 1: CAATCTGAATTCCGGTCTCCC
DNA 2: TGGTGGCTACGACGGGATT
B20: UACCAUC (DNA:RNA)
RNA: B1 RNA with A28C, U29A, A30U
DNA 1: CAATCTGAATTCCGGTCTCCC
DNA 2: TGGTGGCTACGACGGGATT
B21: CAGGAGG (DNA:RNA)
RNA: B7 RNA with C26A, U27G, G29A, U30G
DNA 1: CAATCTGAATTCCGGTCTCCC
DNA 2: TGGTGGCTACGACGGGATT
B22: GGAAUGG (DNA:RNA)
RNA: B1 RNA with U25G, A26G, C27A, A30G, C31G
DNA 1: CAATCTGAATTCCGGTCTCCC
DNA 2: TGGTGGCTACGACGGGATT
B23: GGCAUGG (DNA:RNA)
RNA: B1 RNA with U25G, A26G, A30G, C31G
DNA 1: CAATCTGAATTCCGGTCTCCC
DNA 2: TGGTGGCTACGACGGGATT
B24: GCAUGGG (DNA:RNA)
RNA: B7 RNA with C25G, U27A, G28U, U30G
DNA 1: CAATCTGAATTCCGGTCTCCC
DNA 2: TGGTGGCTACGACGGGATT
B25: GUAUGGU (DNA:RNA)
RNA: B7 RNA with C25G, C26U, U27A, G28U, U30G, G31U
DNA 1: CAATCTGAATTCCGGTCTCCC
DNA 2: TGGTGGCTACGACGGGATT
B26: GCAUGGC (DNA:RNA)
RNA: B7 RNA with C25G, U27A, G28U, U30G, G31C
DNA 1: CAATCTGAATTCCGGTCTCCC
DNA 2: TGGTGGCTACGACGGGATT
B27: GCAUAGC (DNA:RNA)
RNA: B7 RNA with C25G, U27A, G28U, G29A, U30G, G31C
DNA 1: CAATCTGAATTCCGGTCTCCC
DNA 2: TGGTGGCTACGACGGGATT
B28: GUCAUGG (DNA:RNA)
RNA: B1 RNA with U25G, A26U, A30G, C31G
DNA 1: CAATCTGAATTCCGGTCTCCC
DNA 2: TGGTGGCTACGACGGGATT
B29: GCAUGGU (DNA:RNA)
RNA: B7 RNA with C25G, U27A, G28U, U30G, G31U
DNA 1: CAATCTGAATTCCGGTCTCCC
DNA 2: TGGTGGCTACGACGGGATT
B30: GGAUGGC (DNA:RNA)
RNA: B7 RNA with C25G, C26G, U27A, G28U, U30G, G31C
DNA 1: CAATCTGAATTCCGGTCTCCC
DNA 2: TGGTGGCTACGACGGGATT
B31: GCAUCGU (DNA:RNA)
RNA: B7 RNA with C25G, U27A, G28U, G29C, U30G, G31U
DNA 1: CAATCTGAATTCCGGTCTCCC
DNA 2: TGGTGGCTACGACGGGATT
B32: GGAUGGG (DNA:RNA)
RNA: B7 RNA with C25G, C26G, U27A, G28U, U30G
DNA 1: CAATCTGAATTCCGGTCTCCC
DNA 2: TGGTGGCTACGACGGGATT
B33: GUAUGGG (DNA:RNA)
RNA: B7 RNA with C25G, C26U, U27A, G28U, U30G
DNA 1: CAATCTGAATTCCGGTCTCCC
DNA 2: TGGTGGCTACGACGGGATT

Biological target: T1, RBFOX1 RRM
Assay: EMSA; HiTS-Eq, 1 nM pool, 10 min; buffer printed only for the single-RNA assays: 10 mM Tris pH 7.5, 150 mM NaCl, 3.4 mM EDTA, 0.001% NP-40, 30 C
Settings: tags: His6 N-terminal (pET28a); label: 5' 32P
Procedure, shortened: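 Purified RbFox RRM (wild type or mutant) was equilibrated for 10 min in 50 µL with 1 nM of a 5′-radiolabelled pool of RNA with 7 randomized nucleotides, its flanks annealed to DNA oligonucleotides, across increasing protein concentrations. Free RNA was separated by 8% native PAGE, excised, reverse-transcribed, PCR-barcoded and sequenced on an Illumina HiSeq 2500. Relative association constants came from read-count changes of each variant against the control reaction, normalised to the cognate motif.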

Binder	binding signal
B1	0.00108 KA relative to UGCAUGU
B2	0.00455 KA relative to UGCAUGU
B3	0.0152 KA relative to UGCAUGU
B4	0.0187 KA relative to UGCAUGU
B5	0.0065 KA relative to UGCAUGU
B6	0.0047 KA relative to UGCAUGU
B7	0.0199 KA relative to UGCAUGU
B8	0.0429 KA relative to UGCAUGU
B9	0.0388 KA relative to UGCAUGU
B10	0.0292 KA relative to UGCAUGU
B11	0.00714 KA relative to UGCAUGU
B12	0.0221 KA relative to UGCAUGU
B13	0.0294 KA relative to UGCAUGU
B14	0.0273 KA relative to UGCAUGU
B15	0.0408 KA relative to UGCAUGU
B16	0.00176 KA relative to UGCAUGU
B17	0.00562 KA relative to UGCAUGU

Binder	binding signal
B18	0.0228 KA relative to UGCAUGU
B19	0.00975 KA relative to UGCAUGU
B20	0.000341 KA relative to UGCAUGU
B21	0.00882 KA relative to UGCAUGU
B22	0.0293 KA relative to UGCAUGU
B23	0.104 KA relative to UGCAUGU
B24	0.0735 KA relative to UGCAUGU
B25	0.0104 KA relative to UGCAUGU
B26	0.43 KA relative to UGCAUGU
B27	0.0095 KA relative to UGCAUGU
B28	0.0107 KA relative to UGCAUGU
B29	0.558 KA relative to UGCAUGU
B30	0.0116 KA relative to UGCAUGU
B31	0.0157 KA relative to UGCAUGU
B32	0.0169 KA relative to UGCAUGU
B33	0.00944 KA relative to UGCAUGU
